PNC assembly inh: perinucleolar compartment assembly inhibition | AID 2417 | activity change (PNC), negative = inhibition, % at 10 µM | PC3M PTB-GFP, PNC prevalence imaging, 16 h; stronger effect = lower value | 3.1% of 140,000 active;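 active means readout at or below -70, meaning at least 70% loss of cells showing the perinucleolar compartment, a nuclear body marking cancer cells; inconclusive means readout between -30 and a set limit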;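 further: plate controls were DMSO wells for no effect and camptothecin positive control wells for full effect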
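PC3M cells stably expressing PTB-GFP, 750–1000 cells/well, treated 16 h at 37 °C with compound (23 nl of library stock), in duplicate. After paraformaldehyde fixation and Hoechst stain, imaged at 20x; PNC prevalence scored by image analysis.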
IMPase inh: cell-permeable inhibitors of inositol monophosphatase (IMPase); P97697; AID 901; CHO-M1 cells, IP1 accumulation, HTRF TR-FRET ratio; 120,000 tested, under 10 active; inhibition (IP1 accumulation), % at 46.1 µM; active means well fitted curve in the direction sought with a large enough effect in the signal ratio, not every such curve was filed as active; inconclusive means small, poorly fitted or top-dose-only effect, or a change in a side signal; inactive means no such curve, though single readings can be large or run the other way; the % refers to the signal ratio;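 further: cells stimulated with carbachol in lithium chloride buffer; plate controls were DMSO basal wells for no effect and reference inhibitor wells for full effect; higher means more IMPase inhibition seen as more IP1 and lower FRET ratio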
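Cellular IMPase inhibition is scored as a rise in cytosolic IP1, detected by competitive TR-FRET between d2-labelled IP1 and a europium anti-IP1 antibody. M1-expressing CHO cells were stimulated with carbachol for 30 min at 37C, with lithium (50 mM LiCl) present in the buffer.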
IMPase Li inh: membrane-permeable IMPase blocker, potentiated with lithium. CHO-M1 cells, IP1 TR-FRET (IP-One), carbachol + lithium. Potency, µM (doses to about 59.4 µM), without a hit: at the highest dose activity, negative = IMPase inhibition, usual class: inhibitors. 0.35% of 210,000 active. AID 1457;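 further: IP1 builds up when IMPase is blocked and the TR-FRET signal falls; potency means the concentration at half of the fitted maximal effect; plate controls were basal vehicle for no effect and high inhibitor control for full effect; nearly all actives have a fitted effect of over 50% in size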
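Steps: plate 2000 CHO-M1 cells per well and culture 16–30 h; add compound and lithium; incubate 30 min, 37C; add d2-IP1 tracer and Eu cryptate anti-IP1 antibody in lysis buffer; read after 10 min at room temperature.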
ALDH1A1 block: inhibitors of human aldehyde dehydrogenase 1A1; AID 1030; 7.3% of 220,000 active; P00352; Potency, µM (series often up to 75.3 µM), for inactives: top-dose activity, negative = inhibition, usual class: inhibitors; Purified ALDH1A1, NADH fluorescence, propionaldehyde substrate; active means well fitted inhibition curve with a large enough effect, not every such curve was filed as active; inconclusive means small, poorly fitted or top-dose-only effect, or another doubt; inactive means no such curve, though single readings can be large or run the other way;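 further: potency means the concentration at half of the fitted maximal effect; plate controls were no enzyme wells and a reference inhibitor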
HPGD block: blocks human HPGD enzyme activity; purified HPGD, NADH fluorescence kinetic, PGE2 substrate; Potency, µM, inactives show at the top dose activity change, negative = inhibition, hits mostly inhibitors; 4.3% of 150,000 active; AID 894; active means well fitted inhibition curve with a large enough effect, not every such curve was filed as active; inconclusive means small, poorly fitted or top-dose-only effect, or another doubt; inactive means no such curve, though single readings can be large or run the other way; further: potency means the concentration at half of the fitted maximal effect
Target sequence (P15428 whole entry, looked up): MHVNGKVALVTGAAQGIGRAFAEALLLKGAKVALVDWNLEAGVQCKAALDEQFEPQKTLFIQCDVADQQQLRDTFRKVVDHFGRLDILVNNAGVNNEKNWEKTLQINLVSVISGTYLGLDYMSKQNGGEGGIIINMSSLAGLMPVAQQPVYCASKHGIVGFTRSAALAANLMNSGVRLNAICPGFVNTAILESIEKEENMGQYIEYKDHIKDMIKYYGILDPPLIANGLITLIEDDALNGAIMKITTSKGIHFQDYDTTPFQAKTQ
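NADH formation kinetics: reaction with 30 uM PGE2 and 1 mM NAD+ (final), 20 nM enzyme, Tris-HCl pH 8 with Tween 20, after 15 min compound preincubation at room temperature. Fluorescence change, last versus first of five reads.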
NPSR antag: blocks cAMP signaling of the human neuropeptide S receptor; Potency, µM (titrated, usually from 38.3 µM), without a hit: at the highest dose activity change, negative = inhibition, usual class: inhibitors; Q6W5P4; 1% of 220,000 active; CHO-NPSR cells, cAMP TR-FRET, antagonist mode; further: potency means the concentration at half of the fitted maximal effect; nearly all actives have a fitted effect of over 50% in size
Target sequence (Q6W5P4 whole entry, looked up): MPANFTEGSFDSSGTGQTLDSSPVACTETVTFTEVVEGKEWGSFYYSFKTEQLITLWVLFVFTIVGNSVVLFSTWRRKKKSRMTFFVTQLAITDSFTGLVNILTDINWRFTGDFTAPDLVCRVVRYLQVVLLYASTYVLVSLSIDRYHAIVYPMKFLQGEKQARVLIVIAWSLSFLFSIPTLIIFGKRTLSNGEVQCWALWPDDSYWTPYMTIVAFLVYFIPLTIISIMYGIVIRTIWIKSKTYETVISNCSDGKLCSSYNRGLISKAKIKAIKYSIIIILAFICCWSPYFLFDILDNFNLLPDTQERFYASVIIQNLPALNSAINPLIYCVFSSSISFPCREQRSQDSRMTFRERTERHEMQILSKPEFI
Starred values were filed as active, the others as inactive; ? = inconclusive; · = no result shown; [ ] = another dose, or the depositor's remark. This is a sample that favours compounds with a hit; in the whole collection about 11% have one here. Unless noted, the call rests on the fitted dose curve; in most records, active means well fitted curve in the direction sought with a large enough effect; inconclusive means small, poorly fitted or top-dose-only effect, or another doubt; inactive means no such curve, though single readings can be large; an effect the other way counts as inactive or inconclusive. Unless noted, on the % scale 0 is the no-effect control and ±100 the full control effect.

SMILES	PNC assembly inh	IMPase inh	IMPase Li inh	ALDH1A1 block	HPGD block	NPSR antag
CC1(C)CC(=O)C(N=Nc2cccc(F)c2C#N)=C(O)C1	·	·	·	·	·	8%
CSc1nc2cc(Cl)ccc2s1	-12	-4	-4%[38.3 µM]	-5%	1%	-16%[7.67 µM]
O=C(NCCCN1CCCC1=O)c1ccc2c(=O)n(-c3ccc(F)cc3)c(=S)[nH]c2c1	·	·	9%	14µM*	·	1%
C1=CC2c3ccccc3NC(c3ccncc3)C2C1 (stereo not given)	3	5	8%[38.3 µM]	10µM*	22µM*	-29%[46.1 µM]
O=C(O)c1ccc(CN2CCOCC2)o1	·	·	4%	4%	·	-8%
C=CCn1c(-c2csc3c2CCC(C)C3)n[nH]c1=S (stereo not given)	?	·	10%	?	20µM*	-20%
Cc1cc(/C=C2/NC(=O)N(Cc3ccccc3F)C2=O)c(C)n1-c1ccccn1	44	·	-4%	8.9µM*	?	-13%
CCOC(=O)n1c(=O)oc2cc(S(=O)(=O)N3CCCCC3)ccc21	-100*	-4	9%	1%	-21%	-14%[46.1 µM]
COc1ccccc1/C=N/N1C(=O)C2C3C=CC(CC3)C2C1=O (stereo not given)	·	·	17%	7.1µM*	·	13%
CCCCCCCCCCCCCCCC(=O)NCCc1c[nH]c2ccccc12	·	·	-6%	3%	·	2%
COC(=O)c1oc(-c2ccc(Cl)cc2)nc1C	·	·	3%	25µM*	·	4%
C/C(=N/NC(=O)c1ccc2c(c1)OCO2)c1ccc(Br)s1	·	·	-6%	7%	·	17%
CN(C(=O)c1cccc(COc2ccc(Cl)cc2Cl)c1)c1ccccc1	27	·	10%	?	18µM*	-42%
C/C(=N/Nc1ncc(C(F)(F)F)cc1Cl)c1ccncc1	·	·	14%	40µM*	·	-13%
Cc1cc(/C=C2\SC(=O)N(CC(=O)Nc3ccccc3F)C2=O)c(C)n1C	·	·	4%	?	·	-5%
CCOC(=O)c1sc(N)c(C(=O)OCC)c1COC(=O)C1CC(=O)N(Cc2ccco2)C1 (stereo not given)	41	-1	17%[38.3 µM]	20µM*	-21%	-20%[46.1 µM]
CC[N+]1(C)C2CCC1CC(OC(=O)[C@H]1CCC(C(=O)OC3CC4CCC(C3)[N+]4(C)CC)(c3ccccc3)c3ccccc31)C2 (stereo not given in full)	·	·	-16%	2%	·	·
Cc1cc(C(F)F)n2ncc(C(=O)NC3CCCCCC3)c2n1	19	3	10%[38.3 µM]	13µM*	22µM*	-21%[46.1 µM]
Cc1noc(C)c1CSc1nc2[nH]ncc2c(=O)n1-c1ccccc1	-100*	11	8%	1.3µM*	-14%	16%[46.1 µM]
O=C(O)c1cccc(NCc2ccncc2)c1	-81*	-8	20%[38.3 µM]	?	-26%	-8%[46.1 µM]
Cn1c(/C=N/Nc2nc3ccccc3[nH]2)nc2ccccc21	·	·	28%	0%	·	-39%
COc1ccc(-n2c(C)cc(/C=C3\SC(=S)N(Cc4ccco4)C3=O)c2C)cc1	-26	·	10%	0.63µM*	-9%	-41%
CCCOc1cc(C)nc(-c2ccccc2O)n1	-19	?	·	10µM*	·	-16%[46.1 µM]
C=CCc1cccc(/C=N/c2nc3ccccc3n2CC)c1O	15	0	-6%	15%	-2%	0%[46.1 µM]
Cc1c([N+](=O)[O-])cc(C(=O)N2CCOCC2)cc1[N+](=O)[O-]	-27	·	1%	1%	-13%	11%
SMILES	PNC assembly inh	IMPase inh	IMPase Li inh	ALDH1A1 block	HPGD block	NPSR antag
CC(=C1C(=O)c2ccccc2C1=O)N1CCN(c2ccc(F)cc2)CC1	·	·	·	18µM*	·	14%
C[C@H](NC(=O)c1nc[nH]c1C(=O)NCC(=O)OC(C)(C)C)C(=O)OC(C)(C)C	·	·	·	·	·	9%
CC1N(O)C(c2ccc(Cl)cc2Cl)N(O)C1(C)C (stereo not given)	16	0	0%[38.3 µM]	14µM*	-3%	-15%[46.1 µM]
Cc1ccc(S(=O)(=O)N2CCN(CC(=O)NC3CCCc4ccccc43)CC2)c(C)c1 (stereo not given)	13	-3	33%[38.3 µM]	13µM*	-8%	-29%[46.1 µM]
O=c1[nH]c(SCc2nc3c(cnn3-c3ccccc3)c(=O)[nH]2)nc2ccccc12	-108*	2	?	?	0.79µM*	-12%[46.1 µM]
O=C(Cc1nnc(NC(=O)Nc2ccccc2)s1)Nc1ccccc1	·	·	·	·	·	11%
C/C(=N/NC(N)=S)c1ccc(Br)s1	·	·	9%	22µM*	·	?
Cc1c(Cl)cccc1-n1nnnc1-c1cccs1	?	-7	32%[38.3 µM]	11µM*	-6%	-6%[46.1 µM]
O=C1C2=C(CCCC2)C(=O)N1CNc1ccccc1	·	·	·	9%	·	-15%
Cc1ccc(NC(=O)CSc2nnc(CCNC(=O)OC(C)(C)C)o2)c(C)c1	12	3	16%[38.3 µM]	2%	-4%	-9%[46.1 µM]
Cc1cccc(-c2nc3cc([N+](=O)[O-])ccc3o2)c1	·	·	3%	2%	·	-10%
CN(C)c1ccc(/C=C(/C(=O)c2ccc(Cl)cc2Cl)n2cncn2)cc1	27	6	3%	1.1µM*	-21%	4%
COc1ccc(NS(=O)(=O)c2ccc(O)c(NC(=O)c3ccc(S(=O)(=O)N4CCCCCC4)cc3)c2)cc1	51	·	10%	2%	-6%	3%
COc1ccc(Cl)cc1C(=O)NNC(=S)NC(=O)c1cc(-c2ccccc2)nc2ccccc12	53	7	-5%[38.3 µM]	32µM*	?	-5%[46.1 µM]
COc1ccc(NC(=S)NNC(=O)c2ccc(S(=O)(=O)N3CCOCC3)cc2)cc1	·	·	5%	?	·	-21%
O=C(NCc1cccnc1)c1cccc2c1C(=O)N(Cc1cccnc1)C2	54	8	19%[38.3 µM]	24%	-9%	1%[46.1 µM]
Cc1ccccc1NS(=O)(=O)c1ccc2c(c1)n(C)c(=O)n2C	·	·	-4%	?	·	-12%

Compound activity as filed in PubChem BioAssay.
